Cruzain inh Det: blocks cruzain activity in presence of Triton detergent. hit rate 0.43% among 200,000. purified cruzain, Z-FR-AMC fluorescence, 0.01% Triton. P25779. Potency, µM, for inactives: max response, negative = inhibition, most hits filed as inhibitors;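 also: plate controls were neutral wells for no effect and buffer without enzyme for full effect; nearly all actives have a fitted effect of over 40% in size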
Target sequence (P25779 123-467 limits assumed): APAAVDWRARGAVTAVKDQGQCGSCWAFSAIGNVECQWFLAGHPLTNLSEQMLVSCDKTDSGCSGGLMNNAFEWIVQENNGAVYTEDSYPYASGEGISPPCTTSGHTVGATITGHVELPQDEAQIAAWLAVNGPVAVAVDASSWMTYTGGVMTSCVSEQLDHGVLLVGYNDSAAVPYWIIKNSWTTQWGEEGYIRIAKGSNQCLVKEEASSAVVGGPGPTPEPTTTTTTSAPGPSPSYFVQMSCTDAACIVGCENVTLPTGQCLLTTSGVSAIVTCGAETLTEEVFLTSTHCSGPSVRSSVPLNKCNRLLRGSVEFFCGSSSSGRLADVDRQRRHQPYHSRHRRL
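Detergent-containing arm of a paired screen for aggregation-based inhibition: 0.01% Triton X-100 present. Cruzain at 1.5 nM cleaved 2 uM Z-FR-AMC at pH 5.5 with 5 mM DTT; AMC fluorescence gain over 60 s measured activity.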
NS1 inh: influenza NS1 inhibition; Potency, µM (highest dose often 46.1 µM), for inactives: at the top dose activity, positive = more growth; hit rate 0.4% among 270,000; AID 2326; calls by dose curve; also: actives are rising curves; nearly all actives have a fitted effect of over 50% in size
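S. cerevisiae expressing influenza A NS1, grown in glucose, washed, then diluted 1:100 into pH 6.0 -URA galactose medium with 23 nl compound. Growth recovery read as OD600; NS1-free strain serves as control.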
Cruzain noTriton: blocks cruzain activity in detergent-free assay; P25779; purified cruzain, Z-FR-AMC fluorescence, no detergent; Potency, µM, for inactives: max response, negative = inhibition, usual class: inhibitors; hit rate 2.3% among 200,000; AID 1476;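 also: plate controls were enzyme without inhibitor for no effect and buffer without enzyme for full effect; nearly all actives have a fitted effect of over 40% in size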
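Purified cruzain at 1.5 nM, pre-incubated 15 min with compound at room temperature in 100 mM sodium acetate pH 5.5, 5 mM DTT, 0.00005% Triton X-100. Reaction started with 2 uM Z-FR-AMC; AMC fluorescence increase over 60 s gives rate.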
An asterisk follows results filed as active; ? = inconclusive; · = no result shown. The full list was thinned out, with hits kept by preference. Unless noted, calls follow the shape of the dose curve; as a rule, active = well fitted curve in the direction sought with a large enough effect; inconclusive = small, poorly fitted or top-dose-only effect, or another doubt; inactive = no such curve, though single readings can be large; an effect the other way counts as inactive or inconclusive. Potency is read from the fitted curve at half-maximal effect.

SMILES	Cruzain inh Det	NS1 inh	Cruzain noTriton
CCC(C)C(NC(=O)OC(C)(C)C)C(=O)NC(Cc1ccccc1)C(=O)OC (configuration not stated)	-3%	-7%	-10%
C(#Cc1ccccc1)C[N+]1(CC#Cc2ccccc2)CCCC1	-3%	-9%	-13%
O=C(Nc1ncc(S(=O)(=O)c2ccc([N+](=O)[O-])cc2)s1)c1cccnc1	·	5%	·
C/C=C/C(=O)OCC(=O)Nc1nc2ccc(C)cc2s1	0%	14%	20µM*
COc1cc(C#Cc2c(-c3ccccc3)n(C)c3ccccc23)cc(OC)c1	·	16%	·
O=C(NCCO)C(=O)Nc1c2c(nn1-c1ccc(F)cc1)CSC2	-7%	·	2%
O=C(C/C=N/OCc1c(Cl)cccc1Cl)c1cnc(-c2ccccc2)s1	1%	4%	13µM*
Cc1ccc(C)c(Cn2c(=O)n(CC3CCC(C(=O)N4CCOCC4)CC3)c(=O)c3sccc32)c1 (configuration not stated)	-1%	·	4%
Cc1noc(C)c1CSc1nc2ccccc2c(=O)n1-c1ccc(Cl)cc1	1%	8%	20µM*
O=C1CN(C(=O)COC(=O)CNS(=O)(=O)c2ccccc2)c2ccccc2N1	·	3%	·
c1coc(C2Nc3cccc4cccc(c34)N2)c1	-11%	-44%	7.9µM*
O=C1/C(=C\c2ccc(-c3ccccc3Cl)o2)SC(=S)N1CC1CCCO1 (configuration not stated)	-4%	10%	16µM*
Cc1cccc(OCC(=O)Nc2ccc3c(c2)nc(CCNC(=O)c2ccco2)n3C)c1	-5%	·	-1%
Cc1[nH]nc2c1C(c1ccc(F)cc1)C(C#N)=C(N)O2 (configuration not stated)	-3%	5%	-10%
CCc1ccc(-c2csc(NC(=O)Oc3ccccc3)n2)cc1	0%	0%	13µM*
COc1ccc(N2C(=O)CS(=O)(=O)C23C(=O)N(Cc2c(F)cccc2Cl)c2ccccc23)cc1 (configuration not stated)	-3%	·	7.9µM*
N=c1nc(N)nc(N)n1-c1ccc(S(N)(=O)=O)cc1	12%	2%	-6%
COc1cc(NC(=S)NC(=O)c2cc(C)cc(C)c2)ccc1NC(=O)c1cccs1	-4%	26%	16µM*
C[C@]12CCC(=O)C=C1CCC1C2C(O)C[C@]2(C)C1CC[C@]2(O)C(=O)COC(=O)CCC(=O)O (some centres not stated)	1%	·	-12%
CCCOCC(C)OCC(C)O (configuration not stated)	0%	·	-6%
Cc1ccc(-c2nnc(Nc3ccc(Cl)c(Cl)c3)c3ccccc23)cc1S(=O)(=O)NCCO	-2%	·	15%
Cc1c(NC(=O)C(C)(C)Oc2ccc(Cl)cc2)cccc1-c1nc2ncccc2o1	-7%	·	7%
Cc1ccc(N2C(=O)CS(=O)(=O)C23C(=O)N(Cc2ccccc2C)c2ccccc23)cc1Cl (configuration not stated)	-5%	·	2µM*
CCc1ccc(NCc2cc3cc4c(cc3n(CC(=O)Nc3ccc(OC)cc3)c2=O)OCO4)cc1	-3%	·	2%
Fc1ccc(C2Nc3cccc4cccc(c34)N2)cc1	·	4%	·
SMILES	Cruzain inh Det	NS1 inh	Cruzain noTriton
CCN(c1ccccc1)c1ncnc2c1cnn2-c1ccc(C)cc1C	-10%	·	14%
COc1ccc(OC)c(NC(=O)CSc2nc3ccccc3cc2Cc2ccccc2)c1	2%	16%	20µM*
CC(C)Cn1c(-c2ccco2)csc1=Nc1cccnc1	16µM*	-12%	13µM*
COc1ccc(NC(=O)/C(C#N)=C/c2ccc(OCc3ccccc3F)cc2)cc1	-1%	-33%	4µM*
CN(C)Cc1ccccc1-c1ccc2ncnc(N3CCOCC3)c2c1	-1%	·	-4%
CC(=O)Nc1ccc(NC(=O)C(C)OC(=O)CCN=C2NS(=O)(=O)c3ccccc32)cc1 (configuration not stated)	·	8%	·
Cc1ccc(-n2ncc(C(=O)NCc3ccco3)c2C2CCN(C(=O)OC(C)(C)C)CC2)cc1C	-9%	·	15%
CCOCCO	5%	·	4%
COc1ccc(Cl)cc1NC(=O)Cn1c(=O)n(Cc2ccco2)c(=O)c2ccc(C(=O)NC3CCCC3)cc21	-2%	·	-26%
O=C(CSc1nnc(-c2ccc(Cl)cc2)o1)N1CCN(c2ccccc2)CC1	-7%	2%	16µM*
CCCS(=O)(=O)NCCc1csc(-c2cccnc2)n1	·	-1%	·
Cc1ccc(N/N=C/c2ccc3c(c2)OCCO3)cc1Cl	3%	-7%	20µM*
C=CCC(C)(O)c1cccc(Br)c1 (configuration not stated)	1%	·	14%
CN1[C@@H]2CC(OC(=O)[C@H](CO)c3ccccc3)C[C@@H]1[C@H]1O[C@H]12 (some centres not stated)	-5%	·	5%
COc1ccc(C(=O)N/N=C/c2cc(Br)ccc2O)cc1OC	·	-4%	·
CCc1ccc2[nH]c(=O)c(CN(Cc3ccccc3OC)Cc3nnnn3Cc3ccco3)cc2c1	-13%	?	-3%
COc1ccc(COc2cc(-c3cccc(OC)c3)nc3ccc(NC(C)=O)cc23)cc1	1%	2%	?
CCOc1ccc(-n2c(SCC(=O)Nc3ccc(OC)cc3)nc3c(c2=O)SCC3)cc1	-1%	-8%	-5%
Nc1ccc(N2CCN(c3ncc(C(F)(F)F)cc3Cl)CC2)c(C(F)(F)F)c1	-5%	·	-15%
Cc1ccc(C(C(=O)NC2CCCCC2)N(C(=O)Cc2c[nH]c3ccccc23)c2ccccc2)o1 (configuration not stated)	-2%	7%	-7%
NC(=S)N/N=C\c1c2ccccc2cc2ccccc12	0.89µM*	8%	1µM*
Cc1oc2ncn(CC(C)C)c(=O)c2c1C(=O)N(Cc1ccccc1)C(C)C	0%	·	4%
COc1ccc(-c2noc(-c3ccc(NC(C)c4ccccc4)c([N+](=O)[O-])c3)n2)cc1OC (configuration not stated)	-5%	·	13µM*
Cc1ccc(O)c(C(=O)c2cnc3c(c2)CN(C)C(=O)N3)c1	-4%	10%	-12%
COc1ccccc1-c1cc(-c2cc(Cl)ccc2O)n[nH]1	1%	0%	25µM*
SMILES	Cruzain inh Det	NS1 inh	Cruzain noTriton
COc1cc(NC(=O)Cn2c(=O)n(C(C)C)c(=O)c3oc4ccccc4c32)cc(OC)c1	-1%	·	18%
Cn1nnc(C(O)CNCc2cccs2)n1 (configuration not stated)	3%	-2%	3%
CC(C)c1ccc(OCc2cc(=O)n3c4c(sc3n2)CCCC4)cc1	0%	·	-4%
O=C(NCC1CCCO1)C(c1ccco1)N(Cc1ccc(F)cc1)C(=O)CN1C(=O)c2ccccc2S1(=O)=O (configuration not stated)	·	10%	·
C/C(=N\N=C(/N)SC1CC(=O)N(c2ccc(Cl)cc2)C1=O)c1cccs1 (configuration not stated)	-16%	-29%	-4%
O=C(Nc1nc(-c2ccncc2)cs1)c1ccco1	-12%	-45%	16µM*
C=C(C)[C@@H]1CC[C@]2(C(=O)O)CC[C@]3(C)C(CCC4[C@@]5(C)CC[C@H](O)C(C)(C)C5CC[C@]43C)C12 (some centres not stated)	·	7%	·
Cn1c(SCC(=O)CC(=O)Nc2ccccc2)nnc1-c1ccc(O)cc1	2%	?	10%
CCOc1ccc(NC(=O)Cn2cc(C(=O)c3ccc(C)c(C)c3)c(=O)c3cc(F)ccc32)cc1	-1%	·	-9%
CC1CCc2c(sc3ncnc(SCC(=O)Nc4ccc(C(=O)O)cc4)c23)C1 (configuration not stated)	·	5%	·
Cn1c(CN2CCCCC2)nc2cc(NS(=O)(=O)c3ccc(Cl)cc3)ccc21	5%	6%	-2%

From PubChem BioAssay
